For one test, the target named is ZNF250. Description: pooled miR-30 sensor sort-seq; sequence = guide strand. The settings on record: shRNA.
Sequence TGTATTTTGACTCTCTCCCTTG showed a sensor-assay potency score (higher = more potent) of -0.459. Still for that read-out and setting: the figure for TTAACAGAGACTTCTCTTGGGC is -0.0398; for TTGTCTGAGTAGTCACTCCACA it is -0.51; for TTACTAAGGACTGAGCTCTGGC it is 0.163.

The target of the next test is ZNF259. Described as above. The settings on record: shRNA.
In the case of TTCAGTTTGACAATGAACTCAT, the sensor-assay potency score (higher = more potent) was 0.875. In turn, TAACACAATAGGCTCACACTTG gave a sensor-assay potency score (higher = more potent) of -0.434. On the same count and under the same terms, in the case of TCAGTCTTCACCACTTCTCTGT it was 0.0434; in that of TCACACTTGCATCACAAGCTGT, -0.681. Same read-out and setting: the figure for TTGTACTAGCTTCATGTTGGTC is -0.732. Still for that read-out and setting: the figure for TTTTCCACAAAACTGTTCCCTG is -0.697; for TTCGATGATCTGGTCCATCTTC it is -0.231; for TTCATTTCTGAGATCTTCCTCT it is 0.123.

For the sequence TTGCAGTAACAGTTCATGCATA, the sensor-assay potency score (higher = more potent) was -0.757.

For TTCTGAGATCTTCCTCTTCTGG, the sensor-assay potency score (higher = more potent) is -1.55. On the same count and under the same terms, in the case of TTGTAGTGTGTGATCACCAGGG it was 0.392; in that of TAAACTCCTGTAGTCTCTCCGT, -0.469.

For the origin of these results see the OligoGym collection.
Note: reference of the scale not given here.
